CHX counter – Cycloheximide Counterscreen for Small Molecule Inhibitors of Shiga Toxin | cell reporter, cycloheximide protein synthesis inhibition counterscreen | AID 2314, 2010 | 12% of 300,000 active | max response, %; in the data active means max response mostly above about 13%, no sharp cut-off; inactive means mostly below about 14%; further: read at 38.3 µM for the half of the compounds with a filed dose
Pf growth 48h – Primary qHTS for delayed death inhibitors of the malarial parasite plastid, 48 hour incubation; P. falciparum luciferase growth in erythrocytes, 48 h; Potency, µM (top dose mostly 28.7 µM), most hits filed as inhibitors; 5.9% of 310,000 active
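Erythrocytes infected with P. falciparum carrying an integrated firefly luciferase reporter (2% hematocrit, 0.1% parasitemia final) were exposed to compounds in RPMI 1640 with 0.5% Albumax at 37 C, 5% CO2. Growth inhibition was scored as reduced luminescence.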
NS1 inh – qHTS Assay for Inhibitors of Influenza NS1 Protein Function | Potency, µM (series often up to 46.1 µM) | 0.4% of 270,000 active; calls by dose curve; further: actives are rising curves; nearly all actives have a fitted effect of over 50% in size
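OD600 was taken as the measure of yeast growth restored by compound in an NS1-expressing S. cerevisiae strain. Cells had been washed out of glucose medium and diluted 1:100 into galactose -URA medium, pH 6.0.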
Pf growth 96h – Primary qHTS for delayed death inhibitors of the malarial parasite plastid, 96 hour incubation; P. falciparum luciferase reporter growth, 96 h; Potency, µM (highest dose often 28.7 µM), usual class: inhibitors; 6.9% of 320,000 active; AID 504834, 2011
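Delayed-death screen, second-generation endpoint: infected erythrocytes, 2% hematocrit, 0.05% parasitemia final; 96 hours at 37 C, 5% CO2; luciferase detection reagent; luminescence decrease equals reduced growth.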
Shiga inhibitor – A qHTS for Small Molecule Inhibitors of Shiga Toxin | Vero cells, Shiga toxin protein synthesis inhibition reporter | inhibition, % at 38.7 µM | 9.2% of 290,000 active; in the data active means inhibition mostly above about 28%, no sharp cut-off; inactive means mostly below about 43%
Each line names hits and unclear results; the compound was inactive in the other large screens. The list is not random: actives were taken first. Their share in the collection is about 21%. Unless noted, the call rests on the fitted dose curve; in most records, active means well fitted inhibition curve with a large enough effect; inconclusive means small, poorly fitted or top-dose-only effect, or another doubt; inactive means no such curve, though single readings can be large or run the other way.

CCC1CCC(C(=O)NC(CCSC)C(=O)NCCN(CC(C)C)CC(C)C)CC1 (configuration not stated)	Pf growth 96h 15µM (no result: NS1 inh)
O=C(CSc1nnnn1Cc1ccccc1)Nc1ccc2c(c1)OCO2	CHX counter 12.8, Shiga inhibitor 33.3 (no result: Pf growth 96h)
COc1ccc(CC(=O)N2CCc3cc(OC)c(OC)cc3C2)cc1	none
COc1cccc(NC(=O)NCCc2ccc(Cl)cc2)c1	CHX counter 24, Pf growth 48h inconclusive
CCOC(=O)c1oc2cccc(OC(C)=O)c2c1C	CHX counter 39, Shiga inhibitor 68
COc1ccc(NC2=C(Cl)C(=O)N(CCc3ccccc3)C2=O)c(OC)c1	CHX counter 73, Shiga inhibitor 59
NC(=O)C1CCN(C(c2ccccc2)c2nnnn2C2CCCC2)CC1 (configuration not stated)	none
CC(C)C1=CC(=Nc2ccc(S(N)(=O)=O)cc2)C=C(C(C)C)C1=O	Pf growth 96h inconclusive
COc1cccc(N2CC(C(=O)Nc3nnc(SCCC4OCCO4)s3)CC2=O)c1 (configuration not stated)	Pf growth 96h 9.3µM
CC(=O)c1ccc(Nc2cc(C)nc3c(C)cccc23)cc1	Pf growth 48h inconclusive
CC(=O)Nc1ccc(S(=O)(=O)NCC2CCC(C(=O)NCCCN(C)Cc3ccccc3)CC2)cc1 (configuration not stated)	Pf growth 48h inconclusive, Pf growth 96h inconclusive
COc1ccc(CC(NC(C)=O)C(=O)NC2CCN(c3c(Cc4ccccc4)c(C)nc4ncnn34)CC2)cc1OC (configuration not stated)	Pf growth 48h 12µM, Pf growth 96h inconclusive
COc1ccc(C(=O)Nc2cccc(NC(C)=O)c2)cc1OC	Pf growth 96h inconclusive
O=C1c2ccccc2-c2n[nH]c3cccc1c23	Pf growth 96h inconclusive (no result: CHX counter, Shiga inhibitor)
O=C(O)/C(=C\c1ccc(O)cc1)c1cccc2ccccc12	none (no result: CHX counter, Pf growth 48h, Pf growth 96h, Shiga inhibitor)
COC(=O)c1ccccc1C(=O)c1cccc2ccccc12	none
OCC[n+]1ccc(/C=C/c2c[nH]c3ccccc23)cc1	Pf growth 48h 0.59µM, Pf growth 96h inconclusive
CCOC(=O)Cn1nc(/C=C/c2ccc(C(C)C)cc2)ccc1=O	CHX counter 9.7
CSCC[C@@H](C(=O)Nc1ccc2c(c1)OCCO2)N1Cc2ccccc2C1=O	CHX counter 27, Pf growth 96h inconclusive (no result: Pf growth 48h)
S=C1NCCNC(=S)NCCOCCN1	none (no result: NS1 inh)
CCOc1ccc(S(=O)(=O)N2CCN(CC(O)COc3cccc([N+](=O)[O-])c3)CC2)cc1 (configuration not stated)	Pf growth 48h inconclusive, Pf growth 96h inconclusive
COc1ccc(NC2=CC(=O)CC(c3ccccc3)C2)c(OC)c1 (configuration not stated)	CHX counter 37, Pf growth 48h inconclusive, Pf growth 96h inconclusive
CCC(C)NS(=O)(=O)c1ccc(OCC(=O)Nc2ccc3c(c2)OCCO3)cc1 (configuration not stated)	Pf growth 48h inconclusive, Pf growth 96h inconclusive
O=C(NC(=S)NNC(=O)c1ccccc1[N+](=O)[O-])c1ccccc1	Pf growth 48h inconclusive, Pf growth 96h inconclusive
Cc1[nH]n(-c2ccccc2)c(=O)c1C(=O)c1ccc([N+](=O)[O-])cc1	none
Cc1ccc2nc(-c3ccc(S(=O)(=O)N4CCOCC4)cc3)cn2c1	CHX counter 24 (no result: Pf growth 96h)
O=C(NCC1COc2ccccc2O1)c1cccs1 (configuration not stated)	CHX counter 40, Shiga inhibitor 72
COc1cc(C(=O)NCC(=O)N/N=C/c2cccc(OC(=O)c3ccco3)c2)cc(OC)c1OC	CHX counter 15, Pf growth 96h inconclusive (no result: NS1 inh)
OC(Cn1c2ccccc2c2ccccc21)C[n+]1cccc2ccccc21 (configuration not stated)	Pf growth 48h 6.6µM, Pf growth 96h 3.3µM
CC(=O)Nc1ccc(-c2cn3cc(C)ccc3n2)cc1	CHX counter 42, Shiga inhibitor 61
O=C(CCCc1ccccc1)NCc1ccccn1	none (no result: Shiga inhibitor)
CC12CN(S(=O)(=O)c3ccccc3)CC(C)(CN(S(=O)(=O)c3ccccc3)C1)C2	Pf growth 96h inconclusive (no result: Pf growth 48h)
Cc1csc(NC(=O)Nc2ccc(Cl)cc2)n1	CHX counter 47.7, Shiga inhibitor 61.7 (no result: Pf growth 48h, Pf growth 96h)
CCc1cccc(C)c1NC(=O)C1CCN(c2nn3c(=O)cc(C)nc3s2)CC1	Pf growth 96h 9.28µM
O=C1CSC(=S)N1	Pf growth 48h inconclusive
COC(=O)c1ccc(NC(=S)NC(=O)C2CCC2)cc1	CHX counter 25.8, Shiga inhibitor 63.9
Cc1cc(Cl)ccc1OCC(=O)Nc1nc(-c2cccnc2)cs1	Pf growth 48h inconclusive
CCCCc1ccc(NC(=O)NCc2ccccn2)cc1	CHX counter 14.5, Pf growth 96h inconclusive
C/C(=N\NC(=O)c1ccccn1)c1ccc(Cl)cc1	CHX counter 33, Shiga inhibitor 53
O=C(COc1ccccc1Br)NCc1ccccn1	CHX counter 29, Pf growth 96h inconclusive, Shiga inhibitor 64 (no result: Pf growth 48h)
CC(C)N1CC(C(=O)Nc2ccc(F)c(Cl)c2)CC1=O (configuration not stated)	none (no result: Shiga inhibitor)
Nc1ccccc1S(=O)(=O)NC1=NCCCCC1	NS1 inh inconclusive
NC(=O)c1cc2ccc(O)cc2oc1=Nc1ccccc1	CHX counter 62.9, Shiga inhibitor 50.3
COCc1ccc(C(=O)Nc2ccc(C(=O)O)cc2)o1	none
COc1ccc(CNC(=O)C/C(C)=N/NC(=O)Cc2ccc(OC)cc2)cc1	none
COc1ccc(C)cc1NC(=O)C(Sc1nnc(-c2ccncc2)n1-c1ccc(Cl)cc1)c1ccccc1 (configuration not stated)	Pf growth 48h inconclusive, NS1 inh inconclusive, Pf growth 96h 10µM
CN(C)c1nccc(Nc2ccccc2)c1C#N	none
CSc1nc2ccc(NS(=O)(=O)c3ccc([N+](=O)[O-])cc3)cc2s1	none
CC(=O)n1c(-c2ccccc2)c(CO)c2ccccc21	Pf growth 96h inconclusive
CCOc1ccc(NS(=O)(=O)N(C)C)cc1	none (no result: Pf growth 96h)
CC(=O)Nc1ccc(OCC(=O)NCc2ccc3c(c2)OCO3)cc1	Pf growth 48h inconclusive (no result: NS1 inh)
Fc1cccc(Cl)c1Cn1nnc(-c2ccc3c(c2)OCO3)n1	CHX counter 62.1, Shiga inhibitor 145.9 (no result: Pf growth 96h)
Fc1ccc(C(c2nnnn2C2CCCC2)N2CCN(Cc3ccccc3)CC2)cc1 (configuration not stated)	Pf growth 48h 9.28µM (no result: Pf growth 96h)
C[C@@H]1Cc2ccccc2N1NC(=O)c1ccc(Cl)c(S(N)=O)c1 (some centres not stated)	none (no result: CHX counter, NS1 inh, Shiga inhibitor)
CC(C)C[C@H](NC(=O)[C@H](CCCCN)NC(=O)[C@H](CCCNC(=N)N)NC(=O)[C@H](C)NC(=O)[C@H](CO)NC(=O)[C@H](CCCCN)NC(=O)[C@H](CCCNC(=N)N)NC(=O)[C@H](C)NC(=O)CNC(=O)[C@@H](NC(=O)[C@H](Cc1ccccc1)NC(=O)CNC(=O)CNC(=O)[C@@H](N)Cc1ccccc1)[C@@H](C)O)C(=O)N[C@@H](C)C(=O)N[C@@H](CC(N)=O)C(=O)N[C@@H](CCC(N)=O)C(=O)O	none (no result: Pf growth 48h, NS1 inh, Pf growth 96h)
COc1ccccc1/C=N/NC(=O)c1ccc(Cn2nc([N+](=O)[O-])cc2C)cc1	NS1 inh inconclusive
COc1ccc(C(=O)NC(=S)Nc2cccc(Cl)c2N2CCOCC2)cc1[N+](=O)[O-]	Pf growth 48h inconclusive, Pf growth 96h inconclusive
CCCCn1c(N)c(N(CCOC)C(=O)c2cc(-c3ccc(OC)cc3)nc3ccccc23)c(=O)[nH]c1=O	Pf growth 48h 9.3µM, Pf growth 96h inconclusive (no result: CHX counter, NS1 inh, Shiga inhibitor)
COc1ccc(NS(=O)(=O)c2cn(C)cn2)c(OC)c1	none

Compound activity deposited in PubChem by National Center for Advancing Translational Sciences (NCATS).
